Values joined by “and” are separate entries in the source; they are usually repeats but may differ in a detail not shown here. Equal entries are not always repeated. The campaign covered roughly 5,500 compounds. About 2,000 (36%) were called active. Roughly 18% stayed inconclusive and do not appear here. Cut-off read from the data, not from the text of the source: active = normalized growth mostly below about 0.91 (no sharp cut-off); inconclusive = no clear call, values can overlap the other calls; inactive = mostly above about 0.92. The list shows a part of the results.
Test: chemical genetic growth profiling, strain panel (AID 1159580);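 note: tested at 20 µM; growth read once vehicle control cultures reached saturation at 30 °C; 1 = growth at the plate median or of vehicle wells; lower values mean less growth of the strain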
Settings: growth OD
[1] = S. cerevisiae deletion strains, locus YAL013W, strain DEP1, stronger effect = lower value
[2] = S. cerevisiae deletion strains, locus YBR229C, strain ROT2, stronger effect = lower value
[3] = S. cerevisiae deletion strains, locus YDL101C, strain DUN1, stronger effect = lower value
[4] = S. cerevisiae deletion strains, locus YDR150W, strain NUM1, stronger effect = lower value
[5] = S. cerevisiae deletion strains, locus YEL061C, strain CIN8, stronger effect = lower value
[6] = S. cerevisiae deletion strains, locus YGR078C, strain PAC10, stronger effect = lower value
[7] = S. cerevisiae deletion strains, locus YGR229C, strain SMI1, stronger effect = lower value
[8] = S. cerevisiae deletion strains, locus YHR030C, strain SLT2, stronger effect = lower value
[9] = S. cerevisiae deletion strains, locus YHR087W, strain rtc3, stronger effect = lower value
[10] = S. cerevisiae deletion strains, locus YJL187C, strain SWE1, stronger effect = lower value
[11] = S. cerevisiae deletion strains, locus YJR043C, strain POL32, stronger effect = lower value
[12] = S. cerevisiae deletion strains, locus YJR075W, strain HOC1, stronger effect = lower value
[13] = S. cerevisiae deletion strains, locus YLR039C, strain RIC1, stronger effect = lower value
[14] = S. cerevisiae deletion strains, locus YLR058C, strain SHM2 (second series), stronger effect = lower value
[15] = S. cerevisiae deletion strains, locus YLR085C, strain ARP6, stronger effect = lower value
[16] = S. cerevisiae deletion strains, locus YLR262C, strain YPT6, stronger effect = lower value
[17] = S. cerevisiae deletion strains, locus YML094W, strain GIM5, stronger effect = lower value
[18] = S. cerevisiae deletion strains, locus YMR219W, strain ESC1, stronger effect = lower value
[19] = S. cerevisiae deletion strains, locus YMR263W, strain SAP30, stronger effect = lower value
[20] = S. cerevisiae deletion strains, locus YNL153C, strain GIM3, stronger effect = lower value
[21] = S. cerevisiae deletion strains, locus YNL298W, strain CLA4 (second series), stronger effect = lower value
[22] = S. cerevisiae deletion strains, locus YNL322C, strain KRE1, stronger effect = lower value
[23] = S. cerevisiae deletion strains, locus YNR030W, strain Alg12, stronger effect = lower value
[24] = S. cerevisiae deletion strains, locus YPL055C, strain LGE1, stronger effect = lower value
[25] = S. cerevisiae deletion strains, locus YPL241C, strain CIN2, stronger effect = lower value
[26] = S. cerevisiae deletion strains, locus YPR135W, strain CTF4, stronger effect = lower value

Measured: normalized growth

CCC(=O)Oc1ccc(NC(=S)NCCCO)cc1
inactive: [1] 1 | [2] 1 | [3] 0.998 | S. cerevisiae deletion strains, locus YDL134C, strain PPH21, stronger effect = lower value 0.992 | [4] 1 | [5] 1.01 | [6] 1 | [7] 1 | [8] 1.05 | [9] 0.999 | [10] 1 | [11] 1 | [12] 1.01 | [13] 0.996 | [14] 1 | [15] 1.04 | [16] 1 | [17] 1.04 | [18] 1 | [19] 1.01 | S. cerevisiae deletion strains, locus YMR307W, strain GAS1, stronger effect = lower value 1.04 | [20] 1.01 | [21] 1.01 | [22] 1.01 | [23] 1.02 | S. cerevisiae deletion strains, locus YOL006C, strain TOP1, stronger effect = lower value 1.01 | [24] 1.01 | [25] 1.04 | [26] 1.22 | S. cerevisiae strains, strain wild type, stronger effect = lower value 0.993

CC(NC(=S)Nc1ccc(Oc2ccc(Cl)cc2)cc1)c1ccccc1 (configuration not stated)
inactive: [1] 0.973 | S. cerevisiae deletion strains, locus YAR019C, strain CDC15, stronger effect = lower value 0.952 | S. cerevisiae deletion strains, locus YBL105C, strain PKC1, stronger effect = lower value 0.965 | S. cerevisiae deletion strains, locus YBR135W, strain CKS1, stronger effect = lower value 0.956 | S. cerevisiae deletion strains, locus YBR136W, strain MEC1, stronger effect = lower value 0.968 | S. cerevisiae deletion strains, locus YBR160W, strain CDC28, stronger effect = lower value 0.976 | [2] 0.983 | S. cerevisiae deletion strains, locus YCL061C, strain MRC1, stronger effect = lower value 0.983 | S. cerevisiae deletion strains, locus YDL017W, strain CDC7, stronger effect = lower value 0.979 | S. cerevisiae deletion strains, locus YDL028C, strain MPS1, stronger effect = lower value 0.971 | [3] 0.978 and 0.974 | S. cerevisiae deletion strains, locus YDL108W, strain KIN28, stronger effect = lower value 0.965 | S. cerevisiae deletion strains, locus YDL132W, strain cdc53, stronger effect = lower value 0.964 | S. cerevisiae deletion strains, locus YDL214C, strain PRR2, stronger effect = lower value 0.94 | S. cerevisiae deletion strains, locus YDR052C, strain DBF4, stronger effect = lower value 0.955 | S. cerevisiae deletion strains, locus YDR054C, strain cdc34, stronger effect = lower value 0.965 | [4] 0.97 | S. cerevisiae deletion strains, locus YDR226W, strain ADK1, stronger effect = lower value 0.953 | S. cerevisiae deletion strains, locus YDR477W, strain SNF1, stronger effect = lower value 0.937 | [5] 0.961 | S. cerevisiae deletion strains, locus YER123W, strain YCK3, stronger effect = lower value 0.909 | S. cerevisiae deletion strains, locus YER133W, strain GLC7, stronger effect = lower value 0.941 | S. cerevisiae deletion strains, locus YFL009W, strain cdc4, stronger effect = lower value 0.958 | S. cerevisiae deletion strains, locus YFL029C, strain CAK1, stronger effect = lower value 0.941 | S. cerevisiae deletion strains, locus YFR003C, strain YPI1, stronger effect = lower value 0.961 | S. cerevisiae deletion strains, locus YFR019W, strain FAB1, stronger effect = lower value 0.96 | S. cerevisiae deletion strains, locus YFR028C, strain CDC14, stronger effect = lower value 0.946 | S. cerevisiae deletion strains, locus YGR040W, strain KSS1, stronger effect = lower value 0.922 | S. cerevisiae deletion strains, locus YGR052W, strain FMP48, stronger effect = lower value 1.08 | [6] 0.995 | S. cerevisiae deletion strains, locus YGR092W, strain DBF2, stronger effect = lower value 0.947 | [7] 0.975 | S. cerevisiae deletion strains, locus YHR079C, strain IRE1, stronger effect = lower value 0.97 | S. cerevisiae deletion strains, locus YHR082C, strain KSP1, stronger effect = lower value 1.02 | [9] 0.988 | S. cerevisiae deletion strains, locus YHR205W, strain SCH9, stronger effect = lower value 0.954 | S. cerevisiae deletion strains, locus YIL147C, strain SLN1, stronger effect = lower value 0.96 | S. cerevisiae deletion strains, locus YJL095W, strain BCK1, stronger effect = lower value 0.932 | S. cerevisiae deletion strains, locus YJL128C, strain PBS2, stronger effect = lower value 0.918 | S. cerevisiae deletion strains, locus YJL157C, strain FAR1, stronger effect = lower value 0.927 | [10] 0.987 | S. cerevisiae deletion strains, locus YJR016C, strain ILV3, stronger effect = lower value 0.961 | [11] 0.998 | S. cerevisiae deletion strains, locus YJR066W, strain TOR1 (second series), stronger effect = lower value 0.933 | S. cerevisiae deletion strains, locus YJR066W, strain TOR1, stronger effect = lower value 0.981 | [12] 1.01 | S. cerevisiae deletion strains, locus YKL048C, strain ELM1, stronger effect = lower value 0.965 | S. cerevisiae deletion strains, locus YKL067W, strain YNK1, stronger effect = lower value 0.916 | S. cerevisiae deletion strains, locus YKL101W, strain HSL1, stronger effect = lower value 0.949 | S. cerevisiae deletion strains, locus YKL193C, strain SDS22, stronger effect = lower value 0.958 | S. cerevisiae deletion strains, locus YKL203C, strain TOR2, stronger effect = lower value 1.01 | [14] 0.988 | [15] 0.875 | S. cerevisiae deletion strains, locus YLR113W, strain HOG1, stronger effect = lower value 0.923 | S. cerevisiae deletion strains, locus YLR133W, strain CKI1, stronger effect = lower value 0.932 | [16] 0.871 | S. cerevisiae deletion strains, locus YLR403W, strain SFP1, stronger effect = lower value 0.962 | S. cerevisiae deletion strains, locus YML070W, strain DAK1, stronger effect = lower value 0.924 | [17] 0.905 | S. cerevisiae deletion strains, locus YMR001C, strain CDC5, stronger effect = lower value 0.968 | S. cerevisiae deletion strains, locus YMR205C, strain PFK2 (second series), stronger effect = lower value 0.951 | [18] 0.99 | [19] 0.971 | S. cerevisiae deletion strains, locus YMR277W, strain FCP1, stronger effect = lower value 0.96 | S. cerevisiae deletion strains, locus YNL006W, strain LST8, stronger effect = lower value 0.965 | S. cerevisiae deletion strains, locus YNL020C, strain ARK1, stronger effect = lower value 0.911 | S. cerevisiae deletion strains, locus YNL128W, strain TEP1, stronger effect = lower value 0.964 | [20] 0.985 | S. cerevisiae deletion strains, locus YNL161W, strain CBK1, stronger effect = lower value 0.973 | S. cerevisiae deletion strains, locus YNL183C, strain NPR1, stronger effect = lower value 0.955 | S. cerevisiae deletion strains, locus YNL207W, strain RIO2, stronger effect = lower value 0.959 | S. cerevisiae deletion strains, locus YNL222W, strain SSU72, stronger effect = lower value 0.965 | [21] 0.918 | S. cerevisiae deletion strains, locus YNL307C, strain MCK1 (second series), stronger effect = lower value 0.906 | [22] 1 | [23] 0.944 | S. cerevisiae deletion strains, locus YOL078W, strain AVO1, stronger effect = lower value 0.954 | S. cerevisiae deletion strains, locus YOL136C, strain PFK27, stronger effect = lower value 0.929 | S. cerevisiae deletion strains, locus YOR061W, strain CKA2, stronger effect = lower value 0.941 | S. cerevisiae deletion strains, locus YOR119C, strain RIO1, stronger effect = lower value 1.04 | S. cerevisiae deletion strains, locus YOR231W, strain MKK1, stronger effect = lower value 1.01 | S. cerevisiae deletion strains, locus YOR329C, strain SCD5, stronger effect = lower value 0.976 | S. cerevisiae deletion strains, locus YPL031C, strain PHO85, stronger effect = lower value 0.93 | [24] 0.905 | S. cerevisiae deletion strains, locus YPL153C, strain RAD53, stronger effect = lower value 0.937 | S. cerevisiae deletion strains, locus YPL204W, strain HRR25, stronger effect = lower value 0.899 | S. cerevisiae deletion strains, locus YPL209C, strain IPL1, stronger effect = lower value 0.967 | [25] 0.93 | S. cerevisiae deletion strains, locus YPL256C, strain CLN2, stronger effect = lower value 0.915 | S. cerevisiae deletion strains, locus YPR025C, strain CCL1, stronger effect = lower value 0.961 | S. cerevisiae deletion strains, locus YPR106W, strain ISR1, stronger effect = lower value 0.949 | S. cerevisiae deletion strains, locus YPR111W, strain DBF20, stronger effect = lower value 1.01 | [26] 0.97 | S. cerevisiae deletion strains, strain NNK1, stronger effect = lower value 0.964 | S. cerevisiae deletion strains, strain TSCII, stronger effect = lower value 0.954
active: [13] 0.78
0.924 (inactive) and 0.84 (active): [8]

Reference: PubChem BioAssay AID1159580 (chemical genetic matrix, 2015)
